Inconclusive results are not listed. A number with no mark means an inactive call. Calls come from the whole dose curve; as a rule, active = well fitted cell-killing curve with a large enough effect; inconclusive = small, poorly fitted or top-dose-only effect; inactive = flat fitted curve, though single readings scatter.
Assay: Cell Viability - N2a (AID 540);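 note: cells exposed to compound for 40 h at 37 °C; plate controls were DMSO alone for no effect and tamoxifen control for full effect; nearly all actives have a fitted effect of over 45% in size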
Details: N2a mouse neuroblastoma cell viability; activity change, negative = cytotoxicity: at 92.2 µM (top of the series)
From the text: NIH Chemical Genomics Center [NCGC]
NIH Molecular Libraries Screening Centers Network [MLSCN]
National Institutes of Environmental Health Sciences [NIEHS]
National Toxicology Program [NTP]
We have developed a 1536-well cell-based assay for quantitative high throughput screening (qHTS) against a number of cell lines to determine in vitro cytotoxicity of small molecules. This particular assay uses the N2a cell line which is derived from mouse neuroblastoma.
NCGC Assay Protocol Summary:
The CellTiter-Glo luminescent cell viability assay (Promega) is a homogeneous method to measure the number of viable cells in culture. The end point readout of this assay is based on quantitation of intracellular ATP, an indicator of metabolic activity, using the luciferase reaction. Luciferase catalyzes the oxidation of beetle Luciferin to oxyluciferin and light in the presence of ATP. The luminescent signal is proportional to amount of ATP present.
Using the CellTiter-Glo luminescent cell viability assay, the amount of cellular ATP was measured in the N2a cell line with complete culture medium following compound treatment for 40 hours. The assay was performed in opaque white Kalypsys 1536-well plates. In the screen, tamoxifen and doxorubicin were used as positive controls. Library compounds were measured for their ability to cause acute toxicity in the cell line, as reflected by a decrease in intracellular ATP levels, in a concentration-dependent manner. […] AC50 values were determined from concentration-response data modeled with the standard Hill equation.
qHTS protocol for CellTiter Glo N2a cellular assay
[Step] [Parameter] [Value] [Description]
1. Reagent; 5 uL; 1500 N2a cells/well
2. Time; 5 hr; 37 °C incubation
4. Controls; 23 nL; Tamoxifen 0.34 uM to 100 uM & Doxorubicin 0.02 nM to 100 uM
5. Time; 40 hr; 37 °C incubation
6. Reagent; 5 uL; CellTiter Glo reagent
7. Time; 20 min; Room Temperature
8. Detection; Luminescence; Viewlux plate reader
Keywords: cell viability, cytotoxicity, N2a cell line, luminescence, NTPHTS, NTPHTS_NCGC, NIEHS, EPA, DSSTox, MLSMR, MLSCN, NIH Roadmap, qHTS, NCGC

SMILES	activity change, negative = cytotoxicity [%]
CCCC[N+](=O)[O-]	10.4
O=S(=O)(Cl)c1ccccc1	-12
CCCCCOC(=O)c1ccccc1C(=O)OCCCCC	-0.943
Cl/C=C\Cl	1.87
O=C(O)CCl	-4.26
CC(Cl)CCl (stereo not given)	8.21
C[N+](=O)[O-]	2.58
O=P(OCCCl)(OCCCl)OCCCl	-3.74
CCCCCCCCCCCOC(=O)c1ccccc1C(=O)OCCCCCCCCCCC	8.21
O=C(Cl)OCc1ccccc1	7.02
CC(C)(OOC(C)(C)c1ccccc1)c1ccccc1	-13.2
CN1CSC(=S)N(C)C1	-20.6
O=[N+]([O-])c1ccc2c3c(cccc13)CC2	-13.4
CC(C)[N+](=O)[O-]	-1.68
O=[N+]([O-])CCO	-9.75
Cc1cccc(C)c1N	4.57
CN(C)C(=O)Nc1cccc(C(F)(F)F)c1	-7.88
C=COC(C)=O	6.25
CCCCOC(C)=O	1.97
Cc1cc(N=Nc2ccccc2C)ccc1N	-52.3

SMILES	activity change, negative = cytotoxicity [%]
CCN(CC)N=O	4.38
CC(C)OC(=O)Cc1ccccc1	3.7
CC(C)CON=O	3.52
O=C(O)C(Br)CBr (stereo not given)	-10.7
C(CCOCC1CO1)COCC1CO1 (stereo not given)	12.9
CN(C)C(=O)Cl	5.73
O=C(O)c1cc(Cl)ccc1Cl	1.99
Nc1cc(Cl)ccc1Cl	6.06
Nc1cc(Cl)cc(C(=O)O)c1Cl	-0.0327
O=[N+]([O-])c1ccc(Cl)c(Cl)c1Cl	-20.1
Cc1cc(Cl)ccc1O	-9.57
OCCCCO	-12.6
ClCCOCOCCCl	3.36
C=CCCC#N	-12.3
Cc1ccccc1[N+](=O)[O-]	-3.65
Cc1cccc(N)c1C	0.0485
O=[N+]([O-])c1cc(Cl)c(Cl)c(Cl)c1	-9.76
C=CCBr	0.47
O=[N+]([O-])c1cccc2c([N+](=O)[O-])cccc12	-4.03
C=CC(=O)OCCN(C)C	2.87
